Results: paper PMC7862700, “An all-to-all approach to the identification of sequence-specific readers for epigenetic DNA modifications on cytosine”

Experiments:
Assay in all cases: DAPPL (digital affinity profiling via proximity ligation, sequencing); 10 mM Tris-HCl pH 7.5, 50 mM NaCl, 1 mM DTT, 4% glycerol, room temperature, 30 min; GST-TFs on glutathione beads, 16-mer random dsDNA library, 0.1% formaldehyde crosslink after washing; high values mean tight binding
Conditions in all cases: protein: recombinant; tags: N-terminal GST; dsDNA, one strand shown
[1] = target: T1, FLI1 (Homo sapiens, UniProt Q01543 1-452)
T1 sequence: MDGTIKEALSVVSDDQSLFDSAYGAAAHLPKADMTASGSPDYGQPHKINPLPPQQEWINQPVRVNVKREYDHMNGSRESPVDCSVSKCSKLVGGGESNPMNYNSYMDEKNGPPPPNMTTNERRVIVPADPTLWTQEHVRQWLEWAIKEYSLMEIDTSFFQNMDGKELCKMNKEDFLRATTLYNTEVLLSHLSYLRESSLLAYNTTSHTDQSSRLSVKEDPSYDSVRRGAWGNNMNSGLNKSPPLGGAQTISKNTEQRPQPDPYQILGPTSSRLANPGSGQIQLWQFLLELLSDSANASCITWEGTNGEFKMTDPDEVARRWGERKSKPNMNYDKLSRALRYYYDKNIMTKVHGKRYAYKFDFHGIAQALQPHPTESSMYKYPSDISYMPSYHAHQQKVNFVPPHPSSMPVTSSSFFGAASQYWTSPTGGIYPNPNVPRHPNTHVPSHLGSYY
Procedure, shortened: (§1)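 Human transcription factors carrying a GST fusion were produced in yeast, bound to glutathione beads, tagged with DNA barcodes and pooled together with a tag-only sample. Each pool was held with 200 nmole of a random double-stranded 16-mer DNA library in Tris/NaCl/DTT/glycerol buffer for 30 min at room temperature, then washed, crosslinked in 0.1% formaldehyde, proximity-ligated with BsaI/T4 ligase (1 h, 37 °C), PCR-amplified and sequenced on an Illumina NextSeq500. Binding signal is the read frequency of each hexamer for a given factor divided by its frequency in the tag-only sample.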

[2] = target: T2, ELK1 (Homo sapiens, UniProt P19419 1-428)
T2 sequence: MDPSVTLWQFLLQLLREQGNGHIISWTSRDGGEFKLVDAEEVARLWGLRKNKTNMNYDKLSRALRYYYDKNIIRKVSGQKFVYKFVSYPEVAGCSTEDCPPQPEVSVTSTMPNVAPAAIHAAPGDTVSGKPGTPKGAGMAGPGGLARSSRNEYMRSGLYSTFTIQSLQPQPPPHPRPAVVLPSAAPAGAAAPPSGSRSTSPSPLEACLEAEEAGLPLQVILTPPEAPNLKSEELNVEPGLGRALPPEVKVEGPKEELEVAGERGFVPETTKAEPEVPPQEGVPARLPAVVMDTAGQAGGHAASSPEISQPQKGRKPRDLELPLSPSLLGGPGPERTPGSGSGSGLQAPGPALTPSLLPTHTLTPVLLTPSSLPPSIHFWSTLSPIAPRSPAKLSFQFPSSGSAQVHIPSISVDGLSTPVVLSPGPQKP
Procedure, shortened: as §1

[3] = target: T3, GABPA (Homo sapiens, UniProt Q06546 1-454)
T3 sequence: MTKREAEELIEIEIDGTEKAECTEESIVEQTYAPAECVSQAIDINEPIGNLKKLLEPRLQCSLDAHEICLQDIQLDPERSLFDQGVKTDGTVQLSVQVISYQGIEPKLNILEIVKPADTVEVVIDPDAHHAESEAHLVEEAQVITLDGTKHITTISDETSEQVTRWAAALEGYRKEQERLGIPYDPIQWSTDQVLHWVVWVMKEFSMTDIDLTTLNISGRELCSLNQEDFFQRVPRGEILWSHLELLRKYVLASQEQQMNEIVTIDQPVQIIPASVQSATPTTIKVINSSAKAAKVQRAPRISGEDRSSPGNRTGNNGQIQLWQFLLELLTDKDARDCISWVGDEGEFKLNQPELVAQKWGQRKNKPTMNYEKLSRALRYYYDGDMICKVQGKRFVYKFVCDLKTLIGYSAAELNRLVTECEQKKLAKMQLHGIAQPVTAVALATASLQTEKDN
Procedure, shortened: as §1

[4] = target: T4, ERG (Homo sapiens, UniProt P11308 1-479)
T4 sequence: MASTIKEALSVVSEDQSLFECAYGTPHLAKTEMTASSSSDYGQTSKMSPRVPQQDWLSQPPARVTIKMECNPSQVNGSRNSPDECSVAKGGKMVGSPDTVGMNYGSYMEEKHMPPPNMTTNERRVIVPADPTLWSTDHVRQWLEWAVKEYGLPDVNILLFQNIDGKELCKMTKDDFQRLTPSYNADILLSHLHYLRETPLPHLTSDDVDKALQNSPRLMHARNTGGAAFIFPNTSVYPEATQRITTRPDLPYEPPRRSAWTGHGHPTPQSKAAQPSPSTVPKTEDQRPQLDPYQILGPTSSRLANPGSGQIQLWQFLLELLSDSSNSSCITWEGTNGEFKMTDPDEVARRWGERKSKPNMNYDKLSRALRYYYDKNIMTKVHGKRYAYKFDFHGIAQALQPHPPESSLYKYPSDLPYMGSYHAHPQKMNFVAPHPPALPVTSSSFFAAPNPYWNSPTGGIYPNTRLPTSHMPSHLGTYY
Procedure, shortened: as §1

[5] = target: ELF1 (Homo sapiens, UniProt P32519 1-619)
Procedure, shortened: as §1

[6] = target: T5, EHF (Homo sapiens, UniProt Q9NZC4 1-300)
T5 sequence: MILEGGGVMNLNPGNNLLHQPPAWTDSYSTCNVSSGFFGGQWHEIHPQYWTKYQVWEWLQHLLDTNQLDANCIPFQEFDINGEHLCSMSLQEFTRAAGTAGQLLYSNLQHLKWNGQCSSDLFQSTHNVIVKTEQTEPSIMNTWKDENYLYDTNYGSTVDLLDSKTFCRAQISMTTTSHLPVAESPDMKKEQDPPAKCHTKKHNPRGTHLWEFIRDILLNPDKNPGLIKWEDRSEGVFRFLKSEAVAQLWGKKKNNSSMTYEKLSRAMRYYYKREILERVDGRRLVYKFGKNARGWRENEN
Procedure, shortened: as §1

[7] = target: SPI1 (Homo sapiens, UniProt P17947 1-270)
Procedure, shortened: as §1

[8] = target: SPIB (Homo sapiens, UniProt Q01892 1-262)
Procedure, shortened: as §1

[9] = target: T6, ELK3 (Homo sapiens, UniProt P41970 1-407)
T6 sequence: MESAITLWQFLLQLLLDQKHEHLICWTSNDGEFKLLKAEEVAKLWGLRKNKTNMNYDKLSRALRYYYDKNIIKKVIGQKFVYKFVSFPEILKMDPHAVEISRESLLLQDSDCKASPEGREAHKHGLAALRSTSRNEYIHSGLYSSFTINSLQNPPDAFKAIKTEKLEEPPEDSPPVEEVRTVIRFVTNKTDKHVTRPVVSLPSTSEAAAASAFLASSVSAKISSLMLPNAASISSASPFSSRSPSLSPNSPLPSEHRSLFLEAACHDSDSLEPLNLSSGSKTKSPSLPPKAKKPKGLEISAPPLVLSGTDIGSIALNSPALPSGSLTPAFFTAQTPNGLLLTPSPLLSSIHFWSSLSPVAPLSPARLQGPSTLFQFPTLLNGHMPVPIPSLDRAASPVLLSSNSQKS
Procedure, shortened: as §1

[10] = target: T7, FEV (Homo sapiens, UniProt Q99581 1-238)
T7 sequence: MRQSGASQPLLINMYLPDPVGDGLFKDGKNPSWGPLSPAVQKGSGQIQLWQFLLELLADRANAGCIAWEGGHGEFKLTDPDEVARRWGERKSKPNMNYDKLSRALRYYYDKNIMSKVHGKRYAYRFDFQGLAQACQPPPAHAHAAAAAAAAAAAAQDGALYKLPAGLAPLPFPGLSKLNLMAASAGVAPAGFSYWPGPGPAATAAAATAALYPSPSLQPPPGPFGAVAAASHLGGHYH
Procedure, shortened: as §1

[11] = target: ETV5 (Homo sapiens, UniProt P41161 1-510)
Procedure, shortened: as §1

[12] = target: ELF4 (Homo sapiens, UniProt Q99607 1-663)
Procedure, shortened: as §1

[13] = target: ETV1 (Homo sapiens, UniProt P50549 1-477)
Procedure, shortened: as §1

[14] = target: T8, ETV3L (Homo sapiens, UniProt Q6ZN32 1-361)
T8 sequence: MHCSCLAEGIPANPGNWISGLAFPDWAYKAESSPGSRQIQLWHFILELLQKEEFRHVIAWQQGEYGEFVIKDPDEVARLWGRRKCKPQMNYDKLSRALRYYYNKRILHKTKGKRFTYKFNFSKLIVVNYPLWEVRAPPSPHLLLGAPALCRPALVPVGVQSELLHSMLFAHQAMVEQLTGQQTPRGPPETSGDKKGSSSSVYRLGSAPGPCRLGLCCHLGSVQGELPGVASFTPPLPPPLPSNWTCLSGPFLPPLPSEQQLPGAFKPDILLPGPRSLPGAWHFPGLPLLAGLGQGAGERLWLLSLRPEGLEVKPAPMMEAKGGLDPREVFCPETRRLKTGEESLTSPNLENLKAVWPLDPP
Procedure, shortened: as §1

[15] = target: T9, ETS2 (Homo sapiens, UniProt P15036 1-469)
T9 sequence: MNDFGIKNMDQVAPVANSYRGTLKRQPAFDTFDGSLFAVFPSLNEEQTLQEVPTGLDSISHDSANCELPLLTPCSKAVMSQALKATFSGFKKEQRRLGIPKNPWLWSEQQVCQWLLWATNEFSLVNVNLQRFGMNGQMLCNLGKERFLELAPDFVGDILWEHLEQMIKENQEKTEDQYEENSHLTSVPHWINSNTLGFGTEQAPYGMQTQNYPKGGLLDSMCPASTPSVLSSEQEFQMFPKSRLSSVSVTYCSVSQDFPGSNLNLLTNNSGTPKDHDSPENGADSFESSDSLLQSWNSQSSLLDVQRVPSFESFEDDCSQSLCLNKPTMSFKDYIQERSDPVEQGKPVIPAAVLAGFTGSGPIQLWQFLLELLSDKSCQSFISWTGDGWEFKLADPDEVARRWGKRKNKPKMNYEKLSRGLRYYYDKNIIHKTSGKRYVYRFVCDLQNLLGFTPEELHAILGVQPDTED
Procedure, shortened: as §1

[16] = target: T10, SPDEF (Homo sapiens, UniProt O95238 1-335)
T10 sequence: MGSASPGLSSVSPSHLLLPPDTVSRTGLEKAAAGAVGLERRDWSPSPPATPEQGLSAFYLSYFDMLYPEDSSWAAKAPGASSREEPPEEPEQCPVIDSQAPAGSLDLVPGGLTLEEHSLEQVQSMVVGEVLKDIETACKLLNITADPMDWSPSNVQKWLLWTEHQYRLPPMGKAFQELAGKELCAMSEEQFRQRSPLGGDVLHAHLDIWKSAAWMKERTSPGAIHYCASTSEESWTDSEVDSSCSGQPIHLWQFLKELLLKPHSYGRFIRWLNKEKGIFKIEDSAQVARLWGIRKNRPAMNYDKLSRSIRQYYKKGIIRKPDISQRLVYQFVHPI
Procedure, shortened: as §1

[17] = target: T11, ETV3 (Homo sapiens, UniProt P41162-2 1-143)
T11 sequence: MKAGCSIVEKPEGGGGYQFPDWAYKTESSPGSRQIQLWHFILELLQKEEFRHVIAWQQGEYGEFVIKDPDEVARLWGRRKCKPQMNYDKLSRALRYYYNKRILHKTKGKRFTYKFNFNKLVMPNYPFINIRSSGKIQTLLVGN
Procedure, shortened: as §1

[18] = target: ETV6 (Homo sapiens, UniProt P41212 1-452)
Procedure, shortened: as §1

Chain of ELF1 (P32519 whole entry): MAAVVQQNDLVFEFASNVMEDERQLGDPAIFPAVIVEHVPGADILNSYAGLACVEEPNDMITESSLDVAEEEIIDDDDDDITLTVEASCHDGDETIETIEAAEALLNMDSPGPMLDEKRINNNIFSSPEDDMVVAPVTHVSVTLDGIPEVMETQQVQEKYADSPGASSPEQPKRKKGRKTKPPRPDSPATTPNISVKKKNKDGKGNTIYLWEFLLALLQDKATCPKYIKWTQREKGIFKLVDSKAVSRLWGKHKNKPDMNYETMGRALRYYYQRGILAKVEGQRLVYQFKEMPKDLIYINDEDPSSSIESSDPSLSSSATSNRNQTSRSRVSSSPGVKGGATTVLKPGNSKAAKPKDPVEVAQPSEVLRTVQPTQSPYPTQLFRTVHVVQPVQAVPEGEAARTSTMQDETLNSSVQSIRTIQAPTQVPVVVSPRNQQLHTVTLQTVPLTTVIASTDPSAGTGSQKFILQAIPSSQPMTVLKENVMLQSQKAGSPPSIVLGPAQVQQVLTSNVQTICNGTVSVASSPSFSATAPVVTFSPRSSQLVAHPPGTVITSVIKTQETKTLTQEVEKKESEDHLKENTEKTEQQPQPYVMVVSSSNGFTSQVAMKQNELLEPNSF
Chain of ETV1 (P50549 whole entry): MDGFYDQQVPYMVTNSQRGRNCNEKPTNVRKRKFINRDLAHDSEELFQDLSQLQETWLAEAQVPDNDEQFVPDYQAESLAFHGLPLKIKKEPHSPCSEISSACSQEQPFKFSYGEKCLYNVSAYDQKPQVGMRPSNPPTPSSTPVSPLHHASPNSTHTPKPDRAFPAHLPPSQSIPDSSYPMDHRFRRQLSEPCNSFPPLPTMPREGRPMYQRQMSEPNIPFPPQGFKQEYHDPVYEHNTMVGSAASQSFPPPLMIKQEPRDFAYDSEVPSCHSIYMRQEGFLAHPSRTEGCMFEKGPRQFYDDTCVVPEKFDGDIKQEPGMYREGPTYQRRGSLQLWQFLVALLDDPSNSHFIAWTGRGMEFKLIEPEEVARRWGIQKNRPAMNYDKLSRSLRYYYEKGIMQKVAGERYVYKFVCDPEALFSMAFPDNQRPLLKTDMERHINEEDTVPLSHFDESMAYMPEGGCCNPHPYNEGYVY
Chain of ETV5 (P41161 whole entry): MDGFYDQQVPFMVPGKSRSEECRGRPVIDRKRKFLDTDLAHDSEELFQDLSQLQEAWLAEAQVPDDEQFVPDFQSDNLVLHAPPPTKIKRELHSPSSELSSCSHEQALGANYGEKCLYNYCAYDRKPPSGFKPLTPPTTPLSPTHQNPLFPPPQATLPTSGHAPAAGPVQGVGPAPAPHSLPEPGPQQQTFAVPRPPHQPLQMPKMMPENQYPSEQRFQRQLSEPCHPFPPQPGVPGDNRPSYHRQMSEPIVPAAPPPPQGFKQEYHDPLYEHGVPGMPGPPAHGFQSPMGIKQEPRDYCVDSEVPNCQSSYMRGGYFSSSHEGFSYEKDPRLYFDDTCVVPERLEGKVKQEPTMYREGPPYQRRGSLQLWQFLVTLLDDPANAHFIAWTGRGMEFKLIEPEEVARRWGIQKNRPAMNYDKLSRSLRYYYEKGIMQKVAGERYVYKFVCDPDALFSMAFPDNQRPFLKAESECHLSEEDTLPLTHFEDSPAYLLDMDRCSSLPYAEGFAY
Chain of ELF4 (Q99607 whole entry): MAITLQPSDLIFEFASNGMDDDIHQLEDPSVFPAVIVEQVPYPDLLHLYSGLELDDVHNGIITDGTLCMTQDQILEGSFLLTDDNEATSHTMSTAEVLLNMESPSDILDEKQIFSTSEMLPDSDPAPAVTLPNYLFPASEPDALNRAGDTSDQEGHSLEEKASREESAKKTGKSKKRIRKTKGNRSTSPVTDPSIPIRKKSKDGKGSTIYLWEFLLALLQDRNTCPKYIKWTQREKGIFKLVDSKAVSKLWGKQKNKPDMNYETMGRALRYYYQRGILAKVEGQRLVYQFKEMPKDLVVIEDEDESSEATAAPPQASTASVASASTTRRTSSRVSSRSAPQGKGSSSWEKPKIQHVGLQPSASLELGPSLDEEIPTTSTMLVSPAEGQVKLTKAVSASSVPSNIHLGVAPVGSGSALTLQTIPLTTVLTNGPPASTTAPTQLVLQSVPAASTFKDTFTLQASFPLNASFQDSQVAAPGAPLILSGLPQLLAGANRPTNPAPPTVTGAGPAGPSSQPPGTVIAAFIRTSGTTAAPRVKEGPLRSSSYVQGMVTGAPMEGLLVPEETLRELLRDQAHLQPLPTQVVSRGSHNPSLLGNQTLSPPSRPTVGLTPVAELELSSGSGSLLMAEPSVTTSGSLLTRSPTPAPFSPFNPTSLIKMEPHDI
Chain of ETV6 (P41212 whole entry): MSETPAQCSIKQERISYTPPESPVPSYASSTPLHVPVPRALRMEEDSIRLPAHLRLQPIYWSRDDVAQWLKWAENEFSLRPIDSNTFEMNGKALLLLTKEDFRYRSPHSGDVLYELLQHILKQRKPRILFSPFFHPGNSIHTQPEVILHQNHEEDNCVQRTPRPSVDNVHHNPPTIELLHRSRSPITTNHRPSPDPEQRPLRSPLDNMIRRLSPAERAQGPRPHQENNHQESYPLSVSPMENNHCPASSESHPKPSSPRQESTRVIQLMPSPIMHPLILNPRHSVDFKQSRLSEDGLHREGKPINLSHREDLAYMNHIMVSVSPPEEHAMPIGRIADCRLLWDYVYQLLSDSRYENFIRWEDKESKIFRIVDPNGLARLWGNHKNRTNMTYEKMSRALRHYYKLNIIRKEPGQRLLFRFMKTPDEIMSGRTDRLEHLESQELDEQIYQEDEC
Chain of SPIB (Q01892 whole entry): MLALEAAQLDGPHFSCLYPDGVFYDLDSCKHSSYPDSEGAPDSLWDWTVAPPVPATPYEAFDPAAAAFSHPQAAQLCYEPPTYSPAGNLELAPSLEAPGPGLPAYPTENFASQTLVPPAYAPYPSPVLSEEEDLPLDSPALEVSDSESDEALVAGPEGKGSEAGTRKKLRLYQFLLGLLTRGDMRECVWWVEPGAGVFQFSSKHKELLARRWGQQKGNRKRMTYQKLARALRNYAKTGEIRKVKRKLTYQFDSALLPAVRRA

For CGCCTG, the binding signal [1] was 1.11 fold enrichment (6-mer frequency, TF over GST control), the binding signal [2] was 1.17 fold enrichment (6-mer frequency, TF over GST control) and the binding signal [3] was 1.08 fold enrichment (6-mer frequency, TF over GST control). The binding signal [4] was 1.15 fold enrichment (6-mer frequency, TF over GST control), the binding signal [5] was 1.12 fold enrichment (6-mer frequency, TF over GST control) and the binding signal [6] was 1.11 fold enrichment (6-mer frequency, TF over GST control). The binding signal [7] was 1.1 fold enrichment (6-mer frequency, TF over GST control), the binding signal [8] was 1.07 fold enrichment (6-mer frequency, TF over GST control) and the binding signal [9] was 1.06 fold enrichment (6-mer frequency, TF over GST control). The binding signal [10] was 1.08 fold enrichment (6-mer frequency, TF over GST control), the binding signal [11] was 1.18 fold enrichment (6-mer frequency, TF over GST control) and the binding signal [12] was 1.05 fold enrichment (6-mer frequency, TF over GST control). For the same sequence, the binding signal [13] was 1.09 fold enrichment (6-mer frequency, TF over GST control), the binding signal [14] was 1.1 fold enrichment (6-mer frequency, TF over GST control) and the binding signal [15] was 1.12 fold enrichment (6-mer frequency, TF over GST control). For the same sequence, the binding signal [16] was 1.03 fold enrichment (6-mer frequency, TF over GST control), the binding signal [17] was 1.06 fold enrichment (6-mer frequency, TF over GST control) and the binding signal [18] was 1.14 fold enrichment (6-mer frequency, TF over GST control).
